Assay results taken from PubChem BioAssay (EPA / NIEHS).
Several values for one entry are separate records, joined by “and”; a condition that tells them apart may be missing. Identical values can stand only once. Results filed as inconclusive are left out. Where a structure was tested more than once in an assay, its records may differ in their call. Activity calls are given as the source filed them. How the source made its calls, unless noted: active means hit-call score of the fitted dose curve at least 0.9, where 1 is the maximum; inconclusive means response in the unintended direction; inactive means score below 0.9.

Tests used:
[1] = CEETOX_H295R_MTT_cell_viability: Viability Assessment in the CeeTox HT-H295R MTT Assay (AID 2283718; active means hit-call score of the fitted dose curve at least 0.9, where 1 is the maximum; inactive means score below 0.9;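 on AC50: curve fitted both ways so AC50 may mark viability loss or gain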)
Procedure, shortened: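 H295R cells prestimulated 48 h with 10 uM forskolin, then exposed 48 h to test chemical (0.1% DMSO final). Viability by MTT (0.5 mg/ml, 4 h, 37 C), absorbance 570/650 nm; percent change versus DMSO, bidirectional fit.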

[2] = Tanguay_ZF_120hpf_ActivityScore_legacy: (Legacy) Oregon State University Tanguay Lab 120 Hour Post-fertilization zebrafish Assay Score for Activity (AID 2283742);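 on AC50: static exposure from 6 hpf until 120 hpf at 28 °C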
Procedure, shortened: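 Tropical 5D wild-type zebrafish embryos, dechorionated with pronase at 4 hpf, were exposed singly from 6 hpf to 120 hpf statically at 28C in 0.64% DMSO. Malformations and mortality were scored as binary by brightfield, with the activity score combining 18 morphology components.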

[3] = ACEA_AR_agonist_AUC_viability: ACEA Biosciences xCELLigence Real-Time Cell Analysis on Androgen Receptor Agonism for Viability (AID 2283775);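 on AC50: viability read 80 hours after compound addition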
Procedure, shortened: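 Real-time impedance tracking of 22Rv1 growth, readings every 5 min for 5 h then hourly; area-under-curve viability endpoint at 80 hours, relative to DMSO. Compounds at eight concentrations, 1:4 steps, top 100 uM, n = 2.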

[4] = ACEA_AR_antagonist_AUC_viability: ACEA Biosciences xCELLigence Real-Time Cell Analysis on Androgen Receptor Antagonism for Viability (AID 2283776);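 further: 22Rv1 human prostate cancer cells growing on impedance electrode plates; hits lower the growth signal relative to DMSO meaning cytotoxicity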
Procedure, shortened: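 Real-time electrical impedance tracks 22Rv1 proliferation after continuous compound exposure (top 100 uM final, 1:4 steps, 8 concentrations). The 80 h area-under-curve serves as the cytotoxicity readout relative to DMSO.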

[5] = system: zebrafish Androgen Receptor (AR), gene 100005148; experiment: ATG_zfAR_XSP1: Attagene TRANS-FACTORIAL Multi-Species (XSP1) HepG2 Assay for zebrafish Androgen Receptor (AR) (AID 2283771)
Procedure, shortened: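 HepG2 cells were transiently transfected with a zebrafish AR-GAL4 reporter system and partially stimulated with 3 nM 6-alpha-fluorotestosterone. Reporter mRNA was measured after 24 h dosing by RT-PCR with capillary electrophoresis, and gain-of-signal was fitted relative to DMSO.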

[6] = target: zebrafish Estrogen Receptor (ESR1), esr1 (gene 259252) (UniProt P57717); experiment: ATG_zfER1_XSP1: Attagene TRANS-FACTORIAL Multi-Species (XSP1) HepG2 Assay for zebrafish Estrogen Receptor (ESR1) (AID 2283772)
Procedure, shortened: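 Exogenous chimeric receptor-GAL4 activity is measured in transiently transfected human HepG2 liver cells after 24 h compound exposure. Reporter transcripts are detected by RT-PCR and fluorescent capillary electrophoresis, analysed for signal gain relative to DMSO.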

[7] = system: frog Estrogen Receptor (ESR2), gene 100174814; experiment: ATG_frER2_XSP1: Attagene TRANS-FACTORIAL Multi-Species (XSP1) HepG2 Assay for frog Estrogen Receptor (ESR2) (AID 2283774)
Procedure, shortened: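 HepG2 cells transiently transfected with GAL4-UAS multiplexed reporter units expressing chimeric NR-Gal4 proteins; reporter mRNA measured 24 h after dosing by RT-PCR, FAM labeling, HpaI digestion and capillary electrophoresis. Gain-of-signal relative to DMSO; 3 nM 6-alpha-fluorotestosterone present.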

[8] = system: frog Estrogen Receptor (ESR1), gene 398734; experiment: ATG_frER1_XSP1: Attagene TRANS-FACTORIAL Multi-Species (XSP1) HepG2 Assay for frog Estrogen Receptor (ESR1) (AID 2283777)
Procedure, shortened: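 Read-out: fluorescent reporter mRNA via RT-PCR, HpaI digestion and capillary electrophoresis, after 24 h chemical exposure of transiently transfected human HepG2 cells expressing exogenous NR-Gal4 chimeras. DMSO served as baseline for positive-direction fitting.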

[9] = target: Luciferin 4-monooxygenase (Photinus pyralis) (UniProt P08659); experiment: CCTE_Simmons_QuantiLum_inhib_2: CCTE's Firefly Luciferase Inhibition Assay, Simmons Lab (AID 2283767);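 on AC50: potency for inhibitors that lower luciferase luminescence relative to DMSO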
Procedure, shortened: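 Luminescence loss relative to DMSO vehicle defines inhibition; detection reagent containing 150 uM D-luciferin and 147 uM dATP (final, pH 7.8) is injected immediately before each read. Enzyme is preincubated with an 8-point titration (5 nM–87.5 uM final) for 30 min at 37C.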

[10] = ArunA_CellTiter_hNC: Viability Assessment in the ArunA Biomedical's Oris Neural Crest (hNC) Cell Migration Assay (AID 2283752)
Procedure, shortened: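 Cell titer was measured with the CellTiter Aqueous One reagent after 72 h of chemical dosing. Cells were H9-derived embryonic neural crest stem cells seeded on Matrigel, 60,000 per well, and given 16 h at 37C beforehand.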

[11] = ArunA_CellTiter_hNP: Viability Assessment in the ArunA Biomedical's Oris Neural Crest (hNC) Cell Migration Assay (AID 2283753)
Procedure, shortened: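 H9-derived hNP1 neuroprogenitors, 60,000/well on Matrigel, cultured 16 h, then 72 h chemical exposure in test medium. Cell titer via CellTiter Aqueous One; positive-direction fit vs DMSO.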

[12] = ArunA_Migration_hNC: ArunA Biomedical's Oris Neural Crest (hNC) Cell Migration Assay (AID 2283755)
Procedure, shortened: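 Human H9-derived neural crest stem cells, 60,000/well on Matrigel, 16 h at 37C, then 72 h chemical exposure after seeding-stopper removal. Migration into detection zone read as calcein-AM fluorescence (ex494/em517), relative to DMSO.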

[13] = ArunA_NOG_NucleusCount: ArunA Biomedical's Neurite Outgrowth (NOG) Assay for Nucleus Count (AID 2283756)
Procedure, shortened: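 Human H9-derived differentiated neurons were exposed for 48 h right after seeding. Hoechst-stained nuclei gated by size and intensity were counted by automated high-content imaging as viable neurons. Loss of signal vs DMSO.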

[14] = ArunA_NOG_NeuriteLength: ArunA Biomedical's Neurite Outgrowth (NOG) Assay for Neurite Length (AID 2283757)
Procedure, shortened: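 Differentiated human H9-derived neurons were exposed for 48 h from seeding, then stained with Hoechst and βIII-tubulin. Automated high-content imaging gave total neurite length per valid neuron, counting processes >10 um. Loss of signal was scored versus DMSO.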

[15] = ArunA_NOG_NeuritesPerNeuron: ArunA Biomedical's Neurite Outgrowth (NOG) Assay for Neurites Per Neuron (AID 2283758)
Procedure, shortened: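 Differentiated human H9-derived neurons exposed to chemicals for 48 h from seeding, then stained with Hoechst and βIII-tubulin/DyLight 488. Automated imaging counted neurites (processes >10 um) per valid neuron; loss of signal versus DMSO scored.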

[16] = system: chicken Androgen Receptor (AR), gene 422165; experiment: ATG_chAR_XSP1: Attagene TRANS-FACTORIAL Multi-Species (XSP1) HepG2 Assay for chicken Androgen Receptor (AR) (AID 2283768)
Procedure, shortened: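 HepG2 cells transiently transfected with multiplexed GAL4-UAS reporter units expressing chimeric chicken AR-Gal4; 3 nM 6-alpha-fluorotestosterone for partial AR stimulation; 24 h after dosing, reporter mRNA by RT-PCR and capillary electrophoresis, gain-of-signal versus DMSO.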

[17] = system: frog Androgen Receptor (AR), gene 399456; experiment: ATG_frAR_XSP1: Attagene TRANS-FACTORIAL Multi-Species (XSP1) HepG2 Assay for frog Androgen Receptor (AR) (AID 2283770)
[18] = ArunA_Migration_hNP: ArunA Biomedical's Oris Neuroprogenitor (hNP) Cell Migration Assay (AID 2283754)
Procedure, shortened: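 Human H9-derived hNP1 neuroprogenitors on Matrigel with LIF/bFGF, plated around seeding stoppers for 16 h at 37C; stoppers removed at start of 72 h chemical exposure. Calcein-AM staining, fluorescence 494/517 nm in detection zone; loss-of-signal vs DMSO; cytochalasin D control.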

[19] = system: Thyroperoxidase (TPO), gene 445522; experiment: CCTE_Simmons_GUA_TPO: CCTE's Guaiacol Assay for Thyroperoxidase (TPO) Inhibition, Simmons Lab (AID 2283750)
Procedure, shortened: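 Porcine thyroid microsomes (25 ug) in 200mM potassium phosphate, preincubated 30 s at 37C with compound (8 concentrations, 5 nM–87.5 uM) and 35mM guaiacol; 1mM H2O2 starts reaction. Absorbance change at 450nm over first 80 s; loss of signal versus DMSO, three replicates.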

Measured: AC50

Luciferin 4-monooxygenase (Photinus pyralis), sequence (P08659 whole entry, looked up): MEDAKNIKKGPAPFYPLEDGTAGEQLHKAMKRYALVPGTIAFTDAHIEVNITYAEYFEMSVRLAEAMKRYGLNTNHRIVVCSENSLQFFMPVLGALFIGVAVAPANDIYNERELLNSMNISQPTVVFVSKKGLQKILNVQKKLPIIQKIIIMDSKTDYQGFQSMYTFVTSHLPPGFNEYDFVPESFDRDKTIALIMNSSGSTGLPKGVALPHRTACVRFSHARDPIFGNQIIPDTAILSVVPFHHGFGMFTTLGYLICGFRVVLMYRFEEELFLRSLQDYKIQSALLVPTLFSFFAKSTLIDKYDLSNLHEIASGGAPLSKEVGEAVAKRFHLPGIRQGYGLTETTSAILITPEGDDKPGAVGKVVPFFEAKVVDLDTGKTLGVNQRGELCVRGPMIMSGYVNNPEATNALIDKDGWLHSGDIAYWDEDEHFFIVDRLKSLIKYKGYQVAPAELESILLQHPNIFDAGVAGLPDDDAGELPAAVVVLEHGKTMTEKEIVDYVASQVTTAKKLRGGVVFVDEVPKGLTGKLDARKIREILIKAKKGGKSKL
zebrafish Estrogen Receptor (ESR1), esr1 (gene 259252), sequence (P57717 whole entry, looked up, the tested form may be a part): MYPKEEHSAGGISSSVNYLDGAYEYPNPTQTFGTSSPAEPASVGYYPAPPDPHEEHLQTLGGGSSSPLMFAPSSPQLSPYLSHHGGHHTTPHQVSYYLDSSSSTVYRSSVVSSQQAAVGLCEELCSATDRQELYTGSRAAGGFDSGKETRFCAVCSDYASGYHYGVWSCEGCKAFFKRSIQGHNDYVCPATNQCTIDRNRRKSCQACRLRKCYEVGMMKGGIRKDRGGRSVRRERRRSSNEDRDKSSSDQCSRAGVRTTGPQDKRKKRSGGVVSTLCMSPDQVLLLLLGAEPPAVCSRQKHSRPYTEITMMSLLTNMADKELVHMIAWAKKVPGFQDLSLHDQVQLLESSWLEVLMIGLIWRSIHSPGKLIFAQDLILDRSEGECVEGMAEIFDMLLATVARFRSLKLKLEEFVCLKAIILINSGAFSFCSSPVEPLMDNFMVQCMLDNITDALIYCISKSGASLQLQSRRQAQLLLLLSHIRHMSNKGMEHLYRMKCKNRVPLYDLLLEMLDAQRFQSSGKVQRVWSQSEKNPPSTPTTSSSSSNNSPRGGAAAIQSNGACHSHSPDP

CCCCOC(=O)[C@@H](C)Oc1ccc(Oc2ccc(C(F)(F)F)cn2)cc1
inactive: [1] | [2] | [3] | [4]

C=CCOC(Cn1ccnc1)c1ccc(Cl)cc1Cl (configuration not stated)
inactive: [1] | [5] | [6]
active: [2] 11.7 µM | [7] 11.6 µM | [3] 66.4 µM | [4] 41.6 µM | [8] 3.63 µM

O=C(Nc1ccc([N+](=O)[O-])cc1Cl)c1cc(Cl)ccc1O
inactive: [1] | [2] | [9]
active: [3] 0.723 µM

CCNc1nc(N)nc(Cl)n1
inactive: [1] | [2]

C#C[C@]1(O)CC[C@H]2[C@@H]3CCC4=CC(=O)CC[C@@H]4[C@H]3CC[C@@]21CC
active: [5] 1.12 nM and 0.357 nM | [7] 1 µM | [4] 0.357 µM | [8] 0.222 µM
inactive: [1] | [2] | [6] | [7] | [8]

S=C(S)NCCNC(=S)S.[Mn+2].[S-]C([S-])=NCCN=C([S-])[S-].[Zn+2]
active: [1] 1.19 µM | [2] 0.00112 µM | [10] 9.92 µM | [11] 83.4 µM | [12] 50 µM | [9] 22.6 µM [middle of 4 runs]
inactive: [2] | [13] | [14] | [15] | [9]

CCCCC(CC)CN1C(=O)C2C3C=CC(C3)C2C1=O (configuration not stated)
inactive: [1] | [2] | [5] | [6] | [8]
active: [7] 25.4 µM | [3] 81.6 µM

CCCCC(CC)COC(=O)c1ccccc1C(=O)O (configuration not stated)
active: [16] 26.5 µM | [7] 61.8 µM | [8] 13.6 µM
inactive: [1] | [2] | [17] | [5] | [3]

CCOC(=O)c1ccc(O)cc1
inactive: [1] | [2]

CC(C)(C)[C@@H](O)[C@@H](Cc1ccc(Cl)cc1)n1cncn1
inactive: [1] | [2] | [3]

CC(=O)[C@H]1CC[C@H]2[C@@H]3CCC4=CC(=O)CC[C@]4(C)[C@H]3CC[C@]12C
inactive: [1] | [2] | [3]

CCN(Cc1c(F)cccc1Cl)c1c([N+](=O)[O-])cc(C(F)(F)F)cc1[N+](=O)[O-]
active: [1] 13.3 µM | [3] 50 µM
inactive: [2]

c1ccc2[nH]c(-c3cscn3)nc2c1
inactive: [1] | [2]
active: [3] 39.2 µM | [4] 34.5 µM

CC(C)(c1ccc(O)cc1)c1ccc(O)cc1
inactive: [1] | [10] | [11] | [18] | [12] | [13] | [15] | [9]
active: [2] 45 µM and 33.6 µM and 35.6 µM | [6] 1.26 µM | [7] 0.374 µM | [3] 41.4 µM | [8] 0.163 µM

S=C([S-])NCCNC(=S)[S-].[Mn+2]
inactive: [1] | [2] | [9]

C[C@]12C[C@H](O)[C@H]3[C@@H](CCC4=CC(=O)CC[C@@]43C)[C@@H]1CC[C@@H]2C(=O)CO
inactive: [1] | [2]

CCCCOCCOCCOCc1cc2c(cc1CCC)OCO2
inactive: [1] | [9]
active: [2] 4.35 µM | [3] 65 µM | [4] 50 µM

CCCN(CCC)C(=O)SCC
inactive: [1] | [2] | [3]

CC(=O)S[C@@H]1CC2=CC(=O)CC[C@]2(C)[C@H]2CC[C@@]3(C)[C@@H](CC[C@@]34CCC(=O)O4)[C@H]12
active: [7] 48.6 µM
inactive: [1] | [2] | [5] | [6] | [8]

CN(C)C(=O)Nc1ccc(Cl)c(Cl)c1
inactive: [1] | [2] | [9] | [3]
active: [4] 50 µM

c1ccc(Nc2ccccc2)cc1
active: [2] 30.3 µM | [3] 74.8 µM
inactive: [1] | [9]

COC(=O)c1ccccc1C(=O)O
inactive: [1] | [2] | [3]

C#CCOC(=O)[C@@H](C)Oc1ccc(Oc2ncc(Cl)cc2F)cc1
active: [3] 18.2 µM
inactive: [1] | [2]

Oc1ccc(C(c2ccc(O)cc2)C(Cl)(Cl)Cl)cc1
active: [2] 30.8 µM | [7] 0.0342 µM | [3] 20.9 µM
inactive: [1] | [9] | [6]

CCCCCOC(=O)COc1cc(N2C(=O)C3=C(CCCC3)C2=O)c(F)cc1Cl
inactive: [1] | [2]
active: [3] 78.1 µM

CSC(=O)c1cccc2nnsc12
inactive: [1] | [2] | [19] | [9]

CCCOC(=O)NCCCN(C)C
inactive: [2] | [3]

O=C(c1ccc(O)cc1O)c1ccc(O)cc1O
active: [9] 47.2 µM | [16] 0.133 µM | [17] 2.75 µM | [6] 1.38 µM | [7] 0.519 µM | [8] 0.544 µM
inactive: [2]
